In PubChem BioAssay AID1159580 (chemical genetic matrix, 2015):
Screen size: about 5,500 compounds; about 2,000 (36%) were called active. Not shown: some 18% with an inconclusive outcome. This is one part of the list. Values without a mark were called inactive. Cut-off read from the data, not from the text of the source: active = normalized growth mostly below about 0.91 (no sharp cut-off); inconclusive = no clear call, values can overlap the other calls; inactive = mostly above about 0.92.

Assay: chemical genetic growth profiling, strain panel (AID 1159580);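 note: tested at 20 µM; growth read once vehicle control cultures reached saturation at 30 °C; 1 = growth at the plate median or of vehicle wells; lower values mean less growth of the strain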
Settings: S. cerevisiae deletion strains, growth OD
[1] = locus YDL101C, strain DUN1, active compounds read low
[2] = locus YHR030C, strain SLT2, active compounds read low
[3] = locus YNL153C, strain GIM3, active compounds read low
[4] = locus YNL322C, strain KRE1, active compounds read low

`O=C(Nc1ccccc1C(=O)NC1CCCCNC1=O)c1cccs1` (configuration not stated) showed a normalized growth (locus YAL013W, strain DEP1, active compounds read low) of 1, a normalized growth (locus YBR229C, strain ROT2, active compounds read low) of 1.01 and a normalized growth [1] of 1. For the same compound, the normalized growth (locus YDL134C, strain PPH21, active compounds read low) was 1.01, the normalized growth (locus YDR150W, strain NUM1, active compounds read low) was 0.996 and the normalized growth (locus YEL061C, strain CIN8, active compounds read low) was 1.01. The normalized growth (locus YGR078C, strain PAC10, active compounds read low) was 1, the normalized growth [2] was 1.02 and the normalized growth (locus YHR087W, strain rtc3, active compounds read low) was 1.02. The normalized growth (locus YJL187C, strain SWE1, active compounds read low) was 1.01, the normalized growth (locus YJR043C, strain POL32, active compounds read low) was 0.972 and the normalized growth (locus YJR075W, strain HOC1, active compounds read low) was 1.02. The normalized growth (locus YLR039C, strain RIC1, active compounds read low) was 1.06, the normalized growth (locus YLR058C, strain SHM2 (second series), active compounds read low) was 1 and the normalized growth (locus YLR085C, strain ARP6, active compounds read low) was 1.01. It also gave a normalized growth (locus YLR262C, strain YPT6, active compounds read low) of 1.03, a normalized growth (locus YML094W, strain GIM5, active compounds read low) of 1.02 and a normalized growth (locus YMR219W, strain ESC1, active compounds read low) of 1.01. For the same compound, the normalized growth (locus YMR263W, strain SAP30, active compounds read low) was 1.01, the normalized growth [3] was 1 and the normalized growth (locus YNL298W, strain CLA4 (second series), active compounds read low) was 1.03. For the same compound, the normalized growth [4] was 1, the normalized growth (locus YNR030W, strain Alg12, active compounds read low) was 1.02 and the normalized growth (locus YPL055C, strain LGE1, active compounds read low) was 0.998. It also gave a normalized growth (locus YPL241C, strain CIN2, active compounds read low) of 1.03 and a normalized growth (locus YPR135W, strain CTF4, active compounds read low) of 1.01.
`O=C(O)[C@@H]1C[C@H](C(=O)O)N1` gave a normalized growth (locus YAL040C, strain CLN3, active compounds read low) of 0.943, a normalized growth (locus YCL061C, strain MRC1 (second series), active compounds read low) of 0.984 and a normalized growth (locus YDR363W, strain ESC2, active compounds read low) of 1.06. The normalized growth (locus YER002W, strain NOP16, active compounds read low) was 0.988, the normalized growth [3] was 0.986 and the normalized growth (locus YNL175C, strain NOP13, active compounds read low) was 0.99. The normalized growth (locus YNL197C, strain WHI3, active compounds read low) was 0.967, the normalized growth (locus YNL224C, strain SQS1, active compounds read low) was 0.965 and the normalized growth [4] was 0.987. For the same compound, the normalized growth (locus YOR083W, strain WHI5 (second series), active compounds read low) was 0.973.
`O=C(NCc1ccco1)c1ccc(Oc2cc(Cl)cc(Cl)c2)o1` showed a normalized growth (locus YAR019C, strain CDC15, active compounds read low) of 0.961, a normalized growth (locus YBL105C, strain PKC1, active compounds read low) of 0.96 and a normalized growth (locus YBR135W, strain CKS1, active compounds read low) of 0.964. The normalized growth (locus YBR136W, strain MEC1, active compounds read low) was 0.964, the normalized growth (locus YBR160W, strain CDC28, active compounds read low) was 0.967 and the normalized growth (locus YDL017W, strain CDC7, active compounds read low) was 0.969. For the same compound, the normalized growth (locus YDL028C, strain MPS1, active compounds read low) was 0.967, the normalized growth [1] was 0.964 and the normalized growth (locus YDL108W, strain KIN28, active compounds read low) was 0.96. For the same compound, the normalized growth (locus YDL132W, strain cdc53, active compounds read low) was 0.957, the normalized growth (locus YDL214C, strain PRR2, active compounds read low) was 0.936 and the normalized growth (locus YDR052C, strain DBF4, active compounds read low) was 0.968. For the same compound, the normalized growth (locus YDR054C, strain cdc34, active compounds read low) was 0.957, the normalized growth (locus YDR226W, strain ADK1, active compounds read low) was 0.959 and the normalized growth (locus YDR477W, strain SNF1, active compounds read low) was 0.952. It also gave a normalized growth (locus YER123W, strain YCK3, active compounds read low) of 0.932, a normalized growth (locus YER133W, strain GLC7, active compounds read low) of 0.932 and a normalized growth (locus YFL009W, strain cdc4, active compounds read low) of 0.957. For the same compound, the normalized growth (locus YFL029C, strain CAK1, active compounds read low) was 0.951, the normalized growth (locus YFR003C, strain YPI1, active compounds read low) was 0.962 and the normalized growth (locus YFR019W, strain FAB1, active compounds read low) was 0.96. The normalized growth (locus YFR028C, strain CDC14, active compounds read low) was 0.957, the normalized growth (locus YGR040W, strain KSS1, active compounds read low) was 0.948 and the normalized growth (locus YGR052W, strain FMP48, active compounds read low) was 0.95. It also gave a normalized growth (locus YGR092W, strain DBF2, active compounds read low) of 0.957, a normalized growth [2] of 1.05 and a normalized growth (locus YHR079C, strain IRE1, active compounds read low) of 1. The normalized growth (locus YHR082C, strain KSP1, active compounds read low) was 0.994, the normalized growth (locus YHR205W, strain SCH9, active compounds read low) was 0.952 and the normalized growth (locus YIL147C, strain SLN1, active compounds read low) was 0.964. The normalized growth (locus YJL095W, strain BCK1, active compounds read low) was 0.931, the normalized growth (locus YJL128C, strain PBS2, active compounds read low) was 0.914 and the normalized growth (locus YJL157C, strain FAR1, active compounds read low) was 0.941. It also gave a normalized growth (locus YJR016C, strain ILV3, active compounds read low) of 0.955, a normalized growth (locus YJR066W, strain TOR1 (second series), active compounds read low) of 0.974 and a normalized growth (locus YJR066W, strain TOR1, active compounds read low) of 1.03. It also gave a normalized growth (locus YKL048C, strain ELM1, active compounds read low) of 0.939, a normalized growth (locus YKL067W, strain YNK1, active compounds read low) of 0.945 and a normalized growth (locus YKL101W, strain HSL1, active compounds read low) of 0.917. For the same compound, the normalized growth (locus YKL193C, strain SDS22, active compounds read low) was 0.958, the normalized growth (locus YKL203C, strain TOR2, active compounds read low) was 1.01 and the normalized growth (locus YLR113W, strain HOG1, active compounds read low) was 0.761 (active). It also gave a normalized growth (locus YLR133W, strain CKI1, active compounds read low) of 0.931, a normalized growth (locus YLR403W, strain SFP1, active compounds read low) of 0.968 and a normalized growth (locus YML070W, strain DAK1, active compounds read low) of 0.94. For the same compound, the normalized growth (locus YMR001C, strain CDC5, active compounds read low) was 0.956, the normalized growth (locus YMR205C, strain PFK2 (second series), active compounds read low) was 0.942 and the normalized growth (locus YMR277W, strain FCP1, active compounds read low) was 0.958. For the same compound, the normalized growth (locus YNL006W, strain LST8, active compounds read low) was 0.971, the normalized growth (locus YNL020C, strain ARK1, active compounds read low) was 0.939 and the normalized growth (locus YNL161W, strain CBK1, active compounds read low) was 0.967. The normalized growth (locus YNL183C, strain NPR1, active compounds read low) was 0.963, the normalized growth (locus YNL207W, strain RIO2, active compounds read low) was 0.947 and the normalized growth (locus YNL222W, strain SSU72, active compounds read low) was 0.964. For the same compound, the normalized growth (locus YNL307C, strain MCK1 (second series), active compounds read low) was 0.93, the normalized growth (locus YOL078W, strain AVO1, active compounds read low) was 0.953 and the normalized growth (locus YOL136C, strain PFK27, active compounds read low) was 0.907. For the same compound, the normalized growth (locus YOR061W, strain CKA2, active compounds read low) was 0.942, the normalized growth (locus YOR119C, strain RIO1, active compounds read low) was 1.01 and the normalized growth (locus YOR231W, strain MKK1, active compounds read low) was 0.883. For the same compound, the normalized growth (locus YOR329C, strain SCD5, active compounds read low) was 0.965, the normalized growth (locus YPL031C, strain PHO85, active compounds read low) was 0.942 and the normalized growth (locus YPL153C, strain RAD53, active compounds read low) was 0.969. It also gave a normalized growth (locus YPL204W, strain HRR25, active compounds read low) of 0.941, a normalized growth (locus YPL209C, strain IPL1, active compounds read low) of 0.961 and a normalized growth (locus YPL256C, strain CLN2, active compounds read low) of 0.906. It also gave a normalized growth (locus YPR025C, strain CCL1, active compounds read low) of 0.961, a normalized growth (locus YPR106W, strain ISR1, active compounds read low) of 0.958 and a normalized growth (locus YPR111W, strain DBF20, active compounds read low) of 0.949. It also gave a normalized growth (strain NNK1, active compounds read low) of 0.942 and a normalized growth (strain TSCII, active compounds read low) of 0.955.
